# Source: article PMC12864922, “TDP-43 directly inhibits mRNA accumulation in neurites through modulation of mRNA stability”
# In all, about 9,900 sequences were measured (“r (bound/input frequency ratio)”: median about 0.7, highest 2% from about 6.5 on). The list comes from a sample in which the highest values are over-represented; it also holds similar and randomly drawn sequences.
# B1: ENSMUSG00000043670.63|Diras1 (ssRNA)
# RNA: GGGAGUUCUACAGUCCGACGAUCGCUUCGAUAUCCGCAUGCUAAGACCUCUCCCUCUAUAUCUCUUUGCUCCCCCACCCCCAUUCUAUCUGCACCCCACAACCACACACUGGAGGUUUGAUCCCUGUGGAUCUGAAAACAGGGACCUGGCUAAGGAACUGCUCAUCCCAGUCAGGCCCAGAGAGGUUACCUUGCCUCUCCAUCUCUGUCCCUGUGUGCCCAGCCAUGCCCACUGUCCCUGUCCCUCACAUUCUAUCACUGUGACCUCUGGGGAGUGCCCAUUGACCUCAUCUUCCUUCACUAACUCUUGCGGUCGCACUAGUGUGGAAUUCUCGGGUGUCAAGG
# B2: ENSMUSG00000058297.300|Spock2 (ssRNA)
# RNA: GGGAGUUCUACAGUCCGACGAUCGCUUCGAUAUCCGCAUGCUAAGGGCCACCCUGAUGCCCAGGAAGAGUGAGGGCAGCCCCCUGUGUGGUGGAAGAGGCUGGGCAGCUAGCUACUGGGGACCUUGUGCUGAGGCUUCCAGGACAAAGCCCCAGUCUGGCUCUCCCCCAGCCUCUCAGGGGCACUGGCUGGUCACAUCCACUGAGUAUUGAUCGGUUGGACUUUAGGGAAGAGCCUCCUCCUUCCCAUUCCUUUCUGCCACCCUGGAAUGGCCACCUUAAUCGUCAUCUCCUCGGGGGGAAUACUCUUGCGGUCGCACUAGUGUGGAAUUCUCGGGUGUCAAGG
# B3: ENSMUSG00000031028.551|Tub (ssRNA)
# RNA: GGGAGUUCUACAGUCCGACGAUCGCUUCGAUAUCCGCAUGCUACCUGGUUUCCCUUCUCAGCAGUCCUGGCCUCCCCUUCUCUGUAUUCCUUGCCCCAGCUACGAUAUCCUCAUGGGAUUUCAGGAUGCCAGGUGCCAUCAAAGCAUGCUUUUUUGUGGUGCCUAGCACUGUGACUGGGGCCCAACUGCCCUGCAGAGUUGGGACCUUGCACUGCCCUAGACCCUGGCUUUAGAUCUGCUUCAGUCUCCAGAACAGGCUAUGGGAUAGAUUUUUCUUUCAGUUUAUGGCCACCUGCCCAAAUUCUCUUGCGGUCGCACUAGUGUGGAAUUCUCGGGUGUCAAGG
# B4: ENSMUSG00000028439.8|Fam219a|14:18;220:226 (ssRNA)
# RNA: GGGAGUUCUACAGUCCGACGAUCGCUUCGAUAUCCGCAUGCUAAACCCCACCUGCAACACAUGUCAGGCCACUUCCUCCACCGCCUGCCACAUUCAGUAGUGGGCGGGGUCGCCGCGGUGCACGGGGCGCUGACCUGGGCCCGGUGGGAUGCAGCAGGAGAGACCCCUACCCUGCUGGUCCACUGGUCCCCAGCCCCGCGCCUCUUAGAGCCGCCAACCUCGUAACAGUCAUUGCUUCCUCCUAUGGUAGGACGUGUACCUCACACACAUCAAGGAGCCGGAGAAACCAAAACCGGGUCUGUCCUCUUGCGGUCGCACUAGUGUGGAAUUCUCGGGUGUCAAGG
# B5: ENSMUSG00000034801.23|Sos2 (ssRNA)
# RNA: GGGAGUUCUACAGUCCGACGAUCGCUUCGAUAUCCGCAUGCUAGAUUCCACGCAGCUGUCACUUGCUCAGCUCCAGUCACAGCAGCCUUGCUCAUCUUCCAGCUCCUCCUGUCCCACCAAGGCAGAAUUCAAGCCCUCUCUUACCAAAGCUGCCACCAAAGACUUACAAACGGGAGCUUUCCCACCCGCCACUGUAUAGACUGCCUCUGCUGGAAAAUGCAGAAACUCCUCAAUGACCUUGGCCAUAUGUAGUCAUUGACACUGGAAUAGUAUUUGUAAAGGUUUUUAAUUUAUUCAAAAAGACUCUUGCGGUCGCACUAGUGUGGAAUUCUCGGGUGUCAAGG
# B6: ENSMUSG00000028439.142|Fam219a (ssRNA)
# RNA: GGGAGUUCUACAGUCCGACGAUCGCUUCGAUAUCCGCAUGCUACGCCCUGCCACCCCCAGUCUUCUGUCUAUUGGUUCCAGGCUGGAAGCAAGAGAUAAGGCUGGCCUCCUGUGCCCCAUUGCCAUUUCACCCUAGCUCAAAGUCCAGGAGCCAGGCUUCCAGAAAGGCUCUUCAAGAGCAAGCUUAAGGAAAUACAGUGAGCCAAGUGGCUGUAUGAUAUGGUAUGGUAUGGUAUGGUAUGGUAUGGUAUGGUAUGCACAUGUGUGUGCAUGUGUGUGUGCCUGUGUGUGUGCGUGUGCGUGCUCUUGCGGUCGCACUAGUGUGGAAUUCUCGGGUGUCAAGG
# B7: ENSMUSG00000028439.139|Fam219a (ssRNA)
# RNA: GGGAGUUCUACAGUCCGACGAUCGCUUCGAUAUCCGCAUGCUAUCUGCCUCAUCCCCACACCGCCCUGCCACCCCCAGUCUUCUGUCUAUUGGUUCCAGGCUGGAAGCAAGAGAUAAGGCUGGCCUCCUGUGCCCCAUUGCCAUUUCACCCUAGCUCAAAGUCCAGGAGCCAGGCUUCCAGAAAGGCUCUUCAAGAGCAAGCUUAAGGAAAUACAGUGAGCCAAGUGGCUGUAUGAUAUGGUAUGGUAUGGUAUGGUAUGGUAUGGUAUGGUAUGCACAUGUGUGUGCAUGUGUGUGUGCCUGCUCUUGCGGUCGCACUAGUGUGGAAUUCUCGGGUGUCAAGG
# B8: ENSMUSG00000028439.145|Fam219a (ssRNA)
# RNA: GGGAGUUCUACAGUCCGACGAUCGCUUCGAUAUCCGCAUGCUACUUCUGUCUAUUGGUUCCAGGCUGGAAGCAAGAGAUAAGGCUGGCCUCCUGUGCCCCAUUGCCAUUUCACCCUAGCUCAAAGUCCAGGAGCCAGGCUUCCAGAAAGGCUCUUCAAGAGCAAGCUUAAGGAAAUACAGUGAGCCAAGUGGCUGUAUGAUAUGGUAUGGUAUGGUAUGGUAUGGUAUGGUAUGGUAUGCACAUGUGUGUGCAUGUGUGUGUGCCUGUGUGUGUGCGUGUGCGUGUGUGUAUGUGUGUGCGUGCUCUUGCGGUCGCACUAGUGUGGAAUUCUCGGGUGUCAAGG
# B9: ENSMUSG00000028439.144|Fam219a (ssRNA)
# RNA: GGGAGUUCUACAGUCCGACGAUCGCUUCGAUAUCCGCAUGCUACCCAGUCUUCUGUCUAUUGGUUCCAGGCUGGAAGCAAGAGAUAAGGCUGGCCUCCUGUGCCCCAUUGCCAUUUCACCCUAGCUCAAAGUCCAGGAGCCAGGCUUCCAGAAAGGCUCUUCAAGAGCAAGCUUAAGGAAAUACAGUGAGCCAAGUGGCUGUAUGAUAUGGUAUGGUAUGGUAUGGUAUGGUAUGGUAUGGUAUGCACAUGUGUGUGCAUGUGUGUGUGCCUGUGUGUGUGCGUGUGCGUGUGUGUAUGUGUGCUCUUGCGGUCGCACUAGUGUGGAAUUCUCGGGUGUCAAGG
# B10: ENSMUSG00000028439.146|Fam219a (ssRNA)
# RNA: GGGAGUUCUACAGUCCGACGAUCGCUUCGAUAUCCGCAUGCUAUCUAUUGGUUCCAGGCUGGAAGCAAGAGAUAAGGCUGGCCUCCUGUGCCCCAUUGCCAUUUCACCCUAGCUCAAAGUCCAGGAGCCAGGCUUCCAGAAAGGCUCUUCAAGAGCAAGCUUAAGGAAAUACAGUGAGCCAAGUGGCUGUAUGAUAUGGUAUGGUAUGGUAUGGUAUGGUAUGGUAUGGUAUGCACAUGUGUGUGCAUGUGUGUGUGCCUGUGUGUGUGCGUGUGCGUGUGUGUAUGUGUGUGCGUGUGUGUGCUCUUGCGGUCGCACUAGUGUGGAAUUCUCGGGUGUCAAGG
# B11: ENSMUSG00000028439.143|Fam219a (ssRNA)
# RNA: GGGAGUUCUACAGUCCGACGAUCGCUUCGAUAUCCGCAUGCUAGCCACCCCCAGUCUUCUGUCUAUUGGUUCCAGGCUGGAAGCAAGAGAUAAGGCUGGCCUCCUGUGCCCCAUUGCCAUUUCACCCUAGCUCAAAGUCCAGGAGCCAGGCUUCCAGAAAGGCUCUUCAAGAGCAAGCUUAAGGAAAUACAGUGAGCCAAGUGGCUGUAUGAUAUGGUAUGGUAUGGUAUGGUAUGGUAUGGUAUGGUAUGCACAUGUGUGUGCAUGUGUGUGUGCCUGUGUGUGUGCGUGUGCGUGUGUGUACUCUUGCGGUCGCACUAGUGUGGAAUUCUCGGGUGUCAAGG
# B12: ENSMUSG00000004113.108|Cacna1b|97:101;113:118;234:238 (ssRNA)
# RNA: GGGAGUUCUACAGUCCGACGAUCGCUUCGAUAUCCGCAUGCUAGGACCCAGCAAAUCCAAAUCCUAUGUCAUGGCCUCCAGCAUCCAGGGUGGGUCCUUGGGACUUUUCUUAGGAGGGACUUUCUGAGCCUCGUGGAGACACACGUUUGUCCAAAACACACGCAUGGGAGAUAGGGUACCCCUGAAAGCAAGGAAAGGAGCCCAGCUGUGGCCUGGUAGCACCUGCCGGCACCAGUGAUCUCACGUCUCUUGUGGUCUUGGAGUCAAAUAGCACAUCAUACUAGAGAUGCGCUCAAGGGCCUGCUCUUGCGGUCGCACUAGUGUGGAAUUCUCGGGUGUCAAGG
# B13: ENSMUSG00000042529.323|Kcnj12 (ssRNA)
# RNA: GGGAGUUCUACAGUCCGACGAUCGCUUCGAUAUCCGCAUGCUAGAUGCUGUAUUUUCAAAUUCUCCUGCCCUCUUUUCCCCUUUUUCCCUGUAUUUAUUUAUUGCUUGUGCUAAAGACCAAACUAGCCGCCCCCUUUAGUGCACCCAAUGGAGGAAGCCACUGAGGGGGGAGCCGUGUGCCUGUGCCAGGCAGGAAAGCUUGGCCCCUGGGAAGUGUGUGAGAAGGAAAACCAGGGUGUGUGUGCACGCAUGUGCAGACGUGCUCACACGAUCGUCUCCCUGUGUGGGAAACUUGGUAUGCAGCUCUUGCGGUCGCACUAGUGUGGAAUUCUCGGGUGUCAAGG
# Molecular target: TDP-43 (Homo sapiens, UniProt Q13148 1-414)
# Sequence (Q13148 whole entry): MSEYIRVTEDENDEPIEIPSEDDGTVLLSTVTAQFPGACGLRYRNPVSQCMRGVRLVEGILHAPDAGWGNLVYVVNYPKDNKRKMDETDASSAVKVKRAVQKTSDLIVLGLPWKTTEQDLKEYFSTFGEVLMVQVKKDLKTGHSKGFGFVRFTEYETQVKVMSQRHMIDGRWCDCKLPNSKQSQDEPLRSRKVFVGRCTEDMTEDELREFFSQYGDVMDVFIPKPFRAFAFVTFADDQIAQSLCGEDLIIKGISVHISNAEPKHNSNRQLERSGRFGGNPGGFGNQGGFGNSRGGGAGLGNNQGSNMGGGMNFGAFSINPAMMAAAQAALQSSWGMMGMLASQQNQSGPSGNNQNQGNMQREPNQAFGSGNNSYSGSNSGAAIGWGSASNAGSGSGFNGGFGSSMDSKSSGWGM
# Assay: RNA Bind-n-Seq with designed 260-mer pool; 25 mM Tris-HCl, 150 mM KCl, 3 mM MgCl2, BSA (printed 500 mg/mL), 20 units/mL SUPERase IN; pH not stated; 500 nM RNA pool, 1 h, 4 C; TDP-43 5, 50, 500 nM; high values mean tight binding
# Conditions: protein: recombinant; tags: SBP (GST cleaved off with PreScission; pGEX-GST-SBP)
# Procedure, shortened: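 Streptavidin beads captured recombinant SBP-tagged TDP-43 at 5, 50 or 500 nM, and the beads were incubated for 1 h at 4 °C with 500 nM of an in vitro-transcribed pool of 260-nt 3′ UTR oligos in 25 mM Tris-HCl, 150 mM KCl, 3 mM MgCl2, BSA and SUPERase IN. After washing, bound RNA was eluted with biotin, reverse transcribed, PCR-amplified and sequenced. Binding is reported as R, the mapped-read-normalized abundance of each oligo in the bound sample divided by its abundance in the input. Two independent protein batches served as duplicates.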
row,Binder,binding signal
1,B1,2.02 R (bound/input frequency ratio)
2,B2,0.798 R (bound/input frequency ratio)
3,B3,0.798 R (bound/input frequency ratio)
4,B4,0.367 R (bound/input frequency ratio)
5,B5,0.462 R (bound/input frequency ratio)
6,B6,4.5 R (bound/input frequency ratio)
7,B7,2.12 R (bound/input frequency ratio)
8,B8,8.23 R (bound/input frequency ratio)
9,B9,6.06 R (bound/input frequency ratio)
10,B10,7.87 R (bound/input frequency ratio)
11,B11,5.96 R (bound/input frequency ratio)
12,B12,0.293 R (bound/input frequency ratio)
13,B13,2.13 R (bound/input frequency ratio)
